Data reported in the supplement of paper PMC6555819.

Tested on: VDR:RXRa (NR concentration 270 nM, RXRa partner concentration 90 nM)
Assay: PBM binding z-score (relative to random genomic background probes); higher = stronger binding; sequences stand for … in GC…GCGATTGACAGCGTAGAATGAAGG
Method: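 Protein-binding microarray (Agilent 4x180K custom design, double-stranded 60-nt probes: 5' GC cap, 34-nt variable region, 24-nt constant primer region; full probe sequence given). Purified or IVT nuclear receptor:RXRα heterodimers (3:1 NR:RXRα, mostly 270:90 nM) or homodimers were incubated for 1 h in PBS with 2% milk and no ligand, then detected with Alexa488 antibodies. Fluorescence from o1-orientation probes (~5 replicates averaged) was converted to z-scores against 500 random hg19 background probes. Variable regions are seed direct-repeat (DR0–DR5) sites, all their single-nucleotide variants and half-site ablations.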

Sequence | PBM binding z-score
TCTCGGCGGACACGAAGGTCAGAGCTTTCCAGAG | 0.658
AGAATGAGGTTGCCAAAGATCAGGGAAACGCTTG | 0.143
ATATGTAGGGTACATCCGGGTCATTCAGGCTATG | 5.09
GCTAGAAGGCCATTTGGGTCACTCAATGACGGGC | 1.82
GGAACGAGGGCATGCGAGTTGATAGCATGGCGAT | 2.9
GGAACGAGGGCAAAGTTGATAGGATCTGTCGACG | 1.37
ATGGAAAGGTCGAGGTGAGTATAGAGAAAGGGAA | 2.81
CATCAAAGTTCAACTAAGGTAACGTAAAGCACGC | 4.98
CAAACTAGGTCACGAAAGGTGAAAGTCGAATGAC | 4.19
TAGGCTAGGTCATTCAGGGGCCAGTATAGAAAGC | 3.24
TCCTATAGGTAAACAGGTGAAAGTCCGTAAGTTA | 0.775
CGTTCAAGGTCAATGCTAGGTCAGTGAAAGCATT | 4.78
ATCTCTAGGTAAGACTCAGTTGAGTGAAGAACGC | -0.0518
TCTATTAGTAGAAGGGCAACCGACGAGTCCGTTT | 0.796
TCTAATAGTTGATTAGGGCAACCGAAACAGCGGA | 0.582
GCTGCTAGGTCAACTGATGGTCGGCTAAAGCTCG | 1.4
GCTAGTTGGTCACTAAAAGGTCACACACCGGTCG | 4.17
ATATGTAGGTTAGCTGGGGTAATTCAGACTAGGC | 0.945
AGAATGAGGTTAAGATCAGGTAAACAGAATACAT | 1.49
CAAACTAGGTCAAGAGGTCAGAGTCCGCTTCCCG | 4.89

Sequence | PBM binding z-score
AGTCAAAGTTCACTTGGTAACGTAAGATTCAGCT | 4.07
GGAACGAAGGCAAAGTTGATAGCATCTGTCGACG | -0.832
TCTCGGACGACACGAAGGTCAGAGCTTTCCAGAG | 1.2
TGTTGTAGATCAGCAGGTTAAGAAAGCTGGCCAA | -0.372
AGTCAAAGTTCACTCGGTAACGTAAGATTCAGCT | 4.31
TCTGGTTGGTCAAAGGTCACACACTCGAAATGCG | 5.33
CGAAGTAGGTCAGAACAGGACAGTGAAGGATGAT | 0.559
TAGCCGAGGTCATGGGCCAGTATACCACGCGAAC | 5.46
CCTCGGAGGACAACATGAGGTCAGAGCTGCCAGA | 2.98
GCTTGTGGATCAAGGTTAAGAAAGACTAAGCTAA | 0.111
TCTTATAGATCAGCAGGTTAAGAAAGCTGGCCAA | 0.455
TATACAGGGTCAAAGGCCACAGTACGAATGTCGA | 5.15
CCGGCTGGGGCAAAGGTTACCATACTCAGTACGA | 1.58
TTACCAAGGTGAGCTAAGGTCGTTGATCCAACTC | 3.13
TCTGCTAGGTCAACGATGGTCAGCCAATCTGCTA | 1.66
TCATATAGTTAAAGGTGAAAGTCGAACGATATGA | 1.2
CGAACTAGGTCAGAACAGGACAGTGAGGGATGAT | 0.739
TTACCAAGGTGAAATGTCGTTGATGCACGCCTTG | 0.159
ATACCAAGGTGATCGTTAGGTCGTTGATACTAAC | 0.566
TATACAGGGTCAAAGGCCTGAGTACGAATGTCGA | 4.53
